# The source made the active and inactive calls. How the source made its calls: active means hit-call score of the fitted dose curve at least 0.9, where 1 is the maximum; inactive means score below 0.9.
# Legend:
# [1] = ATG_GRE_CIS: Attagene CIS-FACTORIAL HepG2 Assay for human Glucocorticoid Response Elements (GRE) (AID 2282947); conditions: HepG2 GRE cis-reporter, Attagene multiplex mRNA; actives raise or lower the signal
# Procedure, shortened: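 Endogenous transcription factor activity is read through cis-element reporter constructs transiently transfected into HepG2 cells. After 24 h treatment, labelled RT-PCR products are resolved by capillary electrophoresis; DMSO sets baseline for bidirectional curve fitting.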
# [2] = ATG_ISRE_CIS: Attagene CIS-FACTORIAL HepG2 Assay for human Interferon Regulatory Factor 1 (IRF1) binding to an Interferon-Stimulated Response Element (ISRE) (AID 2282948); conditions: HepG2 ISRE cis-reporter (Attagene), mRNA transcription readout; actives raise or lower the signal
# Procedure, shortened: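 Quantitation relies on labelled RT-PCR fragments separated by capillary electrophoresis. Human HepG2 cells bearing cis-promoter reporter constructs were treated 24 h; DMSO served as baseline for bidirectional fitting.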
# [3] = ATG_M_32_CIS: Attagene CIS-FACTORIAL HepG2 Assay for M32 Transcription Factor (Internal Marker) (AID 2282949); conditions: HepG2 Attagene cis-factorial M32 reporter, mRNA; actives raise or lower the signal;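 further: background control marker of the multiplexed CIS panel rather than a real target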
# Procedure, shortened: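 Following 24 h chemical exposure of HepG2 cells transiently expressing cis-promoter reporter constructs, reporter transcript levels were determined by RT-PCR with fluorescent labelling and capillary electrophoresis, then fitted bidirectionally against DMSO.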
# [4] = ATG_M_06_CIS: Attagene CIS-FACTORIAL HepG2 Assay for M06 Transcription Factor (Internal Marker) (AID 2282950); conditions: HepG2 Attagene CIS-FACTORIAL M06 internal marker reporter; actives raise or lower the signal
# Procedure, shortened: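 Steps: transfect HepG2 with multiplexed cis-element reporter constructs; dose chemical 24 h; extract RNA with DNase treatment; reverse-transcribe, PCR-amplify, 6-FAM label, HpaI digest; separate fragments by capillary electrophoresis. Activity fitted both directions versus DMSO.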
# [5] = molecular target: Hypoxia-inducible factor 1-alpha (Homo sapiens) (UniProt Q16665); test: ATG_HIF1a_CIS: Attagene CIS-FACTORIAL HepG2 Assay for human Hypoxia Inducible Factor 1 (HIF1A) (AID 2282951); conditions: HepG2 Attagene cis-factorial HIF1a reporter transcription; actives raise or lower the signal
# Chain of Hypoxia-inducible factor 1-alpha (Homo sapiens) (Q16665 whole entry, looked up): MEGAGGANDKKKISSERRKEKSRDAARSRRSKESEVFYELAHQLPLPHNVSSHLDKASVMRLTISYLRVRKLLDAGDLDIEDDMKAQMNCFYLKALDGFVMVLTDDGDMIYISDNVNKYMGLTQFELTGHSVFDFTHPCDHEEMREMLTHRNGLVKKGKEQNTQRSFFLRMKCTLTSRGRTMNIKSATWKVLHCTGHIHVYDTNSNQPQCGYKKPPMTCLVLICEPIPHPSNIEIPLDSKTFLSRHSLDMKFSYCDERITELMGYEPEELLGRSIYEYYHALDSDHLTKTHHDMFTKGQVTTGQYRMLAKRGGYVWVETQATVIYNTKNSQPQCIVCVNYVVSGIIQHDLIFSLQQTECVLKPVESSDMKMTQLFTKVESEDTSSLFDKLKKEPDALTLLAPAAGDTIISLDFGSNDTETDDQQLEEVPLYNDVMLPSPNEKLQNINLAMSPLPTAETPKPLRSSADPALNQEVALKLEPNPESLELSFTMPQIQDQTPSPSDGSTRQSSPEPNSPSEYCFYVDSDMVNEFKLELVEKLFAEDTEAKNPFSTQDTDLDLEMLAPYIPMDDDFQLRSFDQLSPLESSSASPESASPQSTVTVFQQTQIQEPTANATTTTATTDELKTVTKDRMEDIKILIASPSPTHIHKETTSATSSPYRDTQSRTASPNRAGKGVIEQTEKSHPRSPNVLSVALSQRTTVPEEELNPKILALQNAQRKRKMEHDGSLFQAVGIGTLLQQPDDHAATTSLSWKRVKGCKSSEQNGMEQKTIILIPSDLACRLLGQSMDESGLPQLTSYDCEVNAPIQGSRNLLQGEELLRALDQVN
# Procedure, shortened: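 Cis-element reporter constructs were transiently transfected into HepG2 cells, which were treated for 24 h; reporter RNA was reverse-transcribed, amplified, labelled and resolved by capillary electrophoresis.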
# [6] = molecular target: Hepatocyte nuclear factor 6 (Homo sapiens) (UniProt Q9UBC0); test: ATG_HNF6_CIS: Attagene CIS-FACTORIAL HepG2 Assay for human Hepatocyte Nuclear Factor 6 (HNF6) (AID 2282952); conditions: HepG2 Attagene cis-factorial HNF6 reporter transcription; actives raise or lower the signal
# Chain of Hepatocyte nuclear factor 6 (Homo sapiens) (Q9UBC0 whole entry, looked up): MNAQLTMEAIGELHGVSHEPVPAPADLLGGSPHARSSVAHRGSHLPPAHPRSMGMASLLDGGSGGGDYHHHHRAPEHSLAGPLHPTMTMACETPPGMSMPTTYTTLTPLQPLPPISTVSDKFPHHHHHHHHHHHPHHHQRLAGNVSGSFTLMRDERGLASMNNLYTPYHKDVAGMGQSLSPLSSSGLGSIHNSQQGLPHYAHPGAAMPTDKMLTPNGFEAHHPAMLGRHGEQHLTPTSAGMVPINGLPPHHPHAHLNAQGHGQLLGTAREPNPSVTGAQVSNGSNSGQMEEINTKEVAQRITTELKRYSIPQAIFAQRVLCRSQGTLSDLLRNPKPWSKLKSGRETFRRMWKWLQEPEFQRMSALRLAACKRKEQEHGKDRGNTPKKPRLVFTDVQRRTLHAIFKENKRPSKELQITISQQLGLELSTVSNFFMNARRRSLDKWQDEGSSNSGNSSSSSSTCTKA
# Procedure, shortened: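 Multiplexed mRNA reporter assay in transfected HepG2; 24 h dosing; RT-PCR plus capillary electrophoresis fluorescence; DMSO-referenced bidirectional curve fitting.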
# [7] = ATG_MRE_CIS: Attagene CIS-FACTORIAL HepG2 Assay for human Metal Responsive Element (MRE) (AID 2282954); conditions: HepG2 MRE cis-reporter transcription, Attagene multiplex; actives raise or lower the signal
# Procedure, shortened: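 Fluorescent reporter fragments separated by capillary electrophoresis give mRNA induction for the MRE unit after 24 h treatment of transfected HepG2 cells. Endogenous transcription-factor activity is read; DMSO serves as negative control and baseline.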
# [8] = ATG_PBREM_CIS: Attagene CIS-FACTORIAL HepG2 Assay for human Phenobarbital-responsive Enhancer Module (PBREM) (AID 2282955); conditions: HepG2 PBREM cis-reporter, Attagene multiplexed transcription; actives raise or lower the signal
# Procedure, shortened: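 Multiplexed cis-reporter readout in human hepatoma HepG2 cells; PBREM-regulated transcript quantified after 24 h exposure by fluorescent RT-PCR fragment analysis. Signal changes up or down fitted relative to DMSO.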
# [9] = molecular target: Paired box protein Pax-6 (Homo sapiens) (UniProt P26367); test: ATG_Pax6_CIS: Attagene CIS-FACTORIAL HepG2 Assay for human Paired Box 6 (PAX6) (AID 2282956); conditions: HepG2 CIS-FACTORIAL PAX6 reporter transcription, RNA readout; actives raise or lower the signal
# Chain of Paired box protein Pax-6 (Homo sapiens) (P26367 whole entry, looked up): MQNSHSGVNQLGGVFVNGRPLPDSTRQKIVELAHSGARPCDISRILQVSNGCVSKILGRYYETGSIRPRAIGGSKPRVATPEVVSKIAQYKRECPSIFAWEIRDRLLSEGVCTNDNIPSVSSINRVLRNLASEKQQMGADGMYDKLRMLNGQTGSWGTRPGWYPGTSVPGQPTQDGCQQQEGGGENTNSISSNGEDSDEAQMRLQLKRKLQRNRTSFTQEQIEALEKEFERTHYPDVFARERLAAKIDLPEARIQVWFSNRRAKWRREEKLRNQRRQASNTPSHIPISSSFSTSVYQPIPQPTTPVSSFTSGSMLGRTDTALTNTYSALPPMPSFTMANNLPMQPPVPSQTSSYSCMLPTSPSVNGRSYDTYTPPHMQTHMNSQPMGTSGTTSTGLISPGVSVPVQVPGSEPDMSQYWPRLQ
# Procedure, shortened: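 After twenty-four hours of chemical exposure, transfected HepG2 cells are harvested for RNA. Cis-promoter reporter transcripts are amplified, fluorescently labelled and sized by capillary electrophoresis, with gain and loss of signal scored against DMSO.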
# [10] = ATG_PXRE_CIS: Attagene CIS-FACTORIAL HepG2 Assay for human Pregnane X Receptor Element (PXRE) (AID 2282957); conditions: HepG2 Attagene CIS-FACTORIAL PXRE reporter, mRNA; actives raise or lower the signal
# Procedure, shortened: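 Cells: HepG2, transiently transfected reporter units under cis promoter control. Exposure: 24 h. Detection: reporter mRNA via RT-PCR/CE fluorescence; bidirectional fitting, DMSO-referenced.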
# [11] = ATG_PPRE_CIS: Attagene CIS-FACTORIAL HepG2 Assay for human Peroxisome Proliferator-activated Response Element (PPRE) (AID 2282958); conditions: HepG2 PPRE cis-element reporter, Attagene transcription factor profiling; actives raise or lower the signal
# Procedure, shortened: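 DMSO served as negative control and baseline for bidirectional curve fitting. Signal came from PPRE-regulated reporter mRNA in HepG2 cells, measured 24 h post-dosing by RT-PCR, 6-FAM primer extension and capillary electrophoresis.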
# [12] = ATG_RORE_CIS: Attagene CIS-FACTORIAL HepG2 Assay for human RAR-related Orphan Receptor Element (RORE) (AID 2282959); conditions: HepG2 Attagene cis-factorial RORE reporter, mRNA; actives raise or lower the signal
# Procedure, shortened: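 Transfect HepG2 with MRTUs; treat 24 h; extract RNA; RT with oligo(dT); PCR with reporter-specific primers; 6-FAM primer extension; HpaI digest 2 h at 37 C; capillary electrophoresis. Fit vs DMSO, bidirectional.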
# [13] = ATG_Sox_CIS: Attagene CIS-FACTORIAL HepG2 Assay for human SRY-box transcription factor (SOX) (AID 2282960); conditions: HepG2 Attagene cis-factorial SOX reporter, mRNA; actives raise or lower the signal
# Procedure, shortened: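 Fluorescence-labelled cDNA fragments from reporter transcripts, sized by CE, give the signal. Cells: HepG2, transiently transfected with cis-regulated reporter units. Exposure 24 h; DMSO negative control; bidirectional curve fitting.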
# [14] = molecular target: Transcription factor Sp1 (Homo sapiens) (UniProt P08047); test: ATG_Sp1_CIS: Attagene CIS-FACTORIAL HepG2 Assay for human Specificity Protein 1 (Sp1) (AID 2282961); conditions: HepG2 Sp1 cis-reporter transcription, actives raise or lower the signal
# Chain of Transcription factor Sp1 (Homo sapiens) (P08047 whole entry, looked up): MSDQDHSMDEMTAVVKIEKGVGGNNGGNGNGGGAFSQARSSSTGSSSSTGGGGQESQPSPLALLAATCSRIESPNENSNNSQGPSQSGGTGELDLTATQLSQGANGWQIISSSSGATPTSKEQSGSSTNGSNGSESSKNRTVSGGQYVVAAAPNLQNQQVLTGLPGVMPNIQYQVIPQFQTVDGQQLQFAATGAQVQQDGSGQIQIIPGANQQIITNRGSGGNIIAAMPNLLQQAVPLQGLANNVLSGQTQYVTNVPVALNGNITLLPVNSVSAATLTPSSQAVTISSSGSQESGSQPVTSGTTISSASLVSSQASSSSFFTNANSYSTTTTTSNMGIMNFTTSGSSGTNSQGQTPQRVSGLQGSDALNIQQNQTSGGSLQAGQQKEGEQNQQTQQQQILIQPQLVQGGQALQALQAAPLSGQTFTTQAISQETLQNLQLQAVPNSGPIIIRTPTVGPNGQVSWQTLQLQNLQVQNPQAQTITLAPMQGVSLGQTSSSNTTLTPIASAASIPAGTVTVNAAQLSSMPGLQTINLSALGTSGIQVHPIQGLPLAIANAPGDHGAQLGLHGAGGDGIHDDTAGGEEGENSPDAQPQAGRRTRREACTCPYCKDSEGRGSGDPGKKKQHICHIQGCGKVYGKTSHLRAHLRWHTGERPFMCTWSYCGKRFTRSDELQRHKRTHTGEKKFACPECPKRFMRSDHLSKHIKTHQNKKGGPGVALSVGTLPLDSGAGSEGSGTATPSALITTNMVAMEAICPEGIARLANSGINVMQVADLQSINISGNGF
# Procedure, shortened: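 Chemicals are dosed onto HepG2 cells transfected with multiple cis-promoter reporter constructs, and after 24 h reporter RNA is reverse-transcribed, PCR-amplified and resolved by capillary electrophoresis for fluorescence quantitation; activity is scored up or down against DMSO.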
# [15] = ATG_SREBP_CIS: Attagene CIS-FACTORIAL HepG2 Assay for human Sterol Regulatory Element Binding (SREBP) (AID 2282962); conditions: HepG2 Attagene cis-factorial SREBP reporter, mRNA; actives raise or lower the signal
# Procedure, shortened: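 Twenty-four hours after chemical dosing of transfected HepG2 cultures, reporter RNA was converted to cDNA, amplified, end-labelled with 6-FAM and resolved by capillary electrophoresis. Responses were fitted relative to DMSO.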
# [16] = molecular target: Signal transducer and activator of transcription 3 (Homo sapiens) (UniProt P40763); test: ATG_STAT3_CIS: Attagene CIS-FACTORIAL HepG2 Assay for human Signal Transducer and Activator of Transcription 3 (STAT3) (AID 2282963); conditions: HepG2, Attagene cis-factorial STAT3 reporter transcription; actives raise or lower the signal
# Chain of Signal transducer and activator of transcription 3 (Homo sapiens) (P40763 whole entry, looked up): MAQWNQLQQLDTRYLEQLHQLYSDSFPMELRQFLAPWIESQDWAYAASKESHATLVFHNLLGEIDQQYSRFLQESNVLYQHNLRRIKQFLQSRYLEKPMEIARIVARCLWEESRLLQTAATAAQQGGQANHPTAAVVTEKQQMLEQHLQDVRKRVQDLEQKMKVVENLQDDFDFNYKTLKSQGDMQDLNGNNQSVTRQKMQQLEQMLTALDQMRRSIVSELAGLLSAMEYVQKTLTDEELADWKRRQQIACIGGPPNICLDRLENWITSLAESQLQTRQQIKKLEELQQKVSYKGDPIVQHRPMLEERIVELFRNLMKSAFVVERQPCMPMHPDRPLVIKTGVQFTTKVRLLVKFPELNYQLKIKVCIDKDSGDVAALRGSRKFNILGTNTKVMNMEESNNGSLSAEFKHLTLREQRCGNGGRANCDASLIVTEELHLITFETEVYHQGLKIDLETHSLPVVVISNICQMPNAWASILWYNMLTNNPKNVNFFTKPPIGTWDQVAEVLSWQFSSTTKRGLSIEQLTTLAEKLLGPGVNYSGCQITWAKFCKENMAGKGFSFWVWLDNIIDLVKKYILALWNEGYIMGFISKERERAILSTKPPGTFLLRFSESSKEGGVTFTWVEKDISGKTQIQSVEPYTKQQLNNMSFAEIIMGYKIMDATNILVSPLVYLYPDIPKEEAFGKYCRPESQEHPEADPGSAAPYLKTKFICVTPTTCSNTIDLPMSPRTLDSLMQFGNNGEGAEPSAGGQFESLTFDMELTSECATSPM
# Procedure, shortened: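 Values derive from bidirectional fits relative to DMSO of reporter mRNA levels, measured by RT-PCR with capillary electrophoresis, in HepG2 cells carrying transiently transfected cis-regulated reporter units and exposed 24 h.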
# [17] = ATG_TA_CIS: Attagene CIS-FACTORIAL HepG2 Assay for human TA Basal Promoter (AID 2282964); conditions: HepG2 Attagene CIS-factorial TA basal promoter reporter; actives raise or lower the signal
# Procedure, shortened: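 Steps: transfect HepG2 with MRTUs; dose 24 h; isolate RNA, DNase-treat, reverse-transcribe; PCR and FAM-label reporter cDNA; digest with HpaI 2h at 37 C; run capillary electrophoresis. Activity fitted both directions against DMSO.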
# [18] = ATG_TCF_b_cat_CIS: Attagene CIS-FACTORIAL HepG2 Assay for human T-Cell-Factor with beta-catenin (TCF/b-cat) (AID 2282965); conditions: HepG2 TCF/beta-catenin cis-reporter transcription, actives raise or lower the signal
# Procedure, shortened: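 Cells of the HepG2 line carry transiently transfected reporter units whose promoters respond to endogenous factors. Twenty-four hours post-dosing, reporter mRNA induction is measured by fluorescent RT-PCR and capillary electrophoresis, with DMSO as baseline.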
# [19] = molecular target: Heat shock factor protein 1 (Homo sapiens) (UniProt Q00613); test: ATG_HSE_CIS: Attagene CIS-FACTORIAL HepG2 Assay for human Heat Shock Transcription Factor 1 (HSE) (AID 2282953); conditions: HepG2 HSE cis-reporter, Attagene RNA transcription; actives raise or lower the signal
# Chain of Heat shock factor protein 1 (Homo sapiens) (Q00613 whole entry, looked up, the tested form may be a part): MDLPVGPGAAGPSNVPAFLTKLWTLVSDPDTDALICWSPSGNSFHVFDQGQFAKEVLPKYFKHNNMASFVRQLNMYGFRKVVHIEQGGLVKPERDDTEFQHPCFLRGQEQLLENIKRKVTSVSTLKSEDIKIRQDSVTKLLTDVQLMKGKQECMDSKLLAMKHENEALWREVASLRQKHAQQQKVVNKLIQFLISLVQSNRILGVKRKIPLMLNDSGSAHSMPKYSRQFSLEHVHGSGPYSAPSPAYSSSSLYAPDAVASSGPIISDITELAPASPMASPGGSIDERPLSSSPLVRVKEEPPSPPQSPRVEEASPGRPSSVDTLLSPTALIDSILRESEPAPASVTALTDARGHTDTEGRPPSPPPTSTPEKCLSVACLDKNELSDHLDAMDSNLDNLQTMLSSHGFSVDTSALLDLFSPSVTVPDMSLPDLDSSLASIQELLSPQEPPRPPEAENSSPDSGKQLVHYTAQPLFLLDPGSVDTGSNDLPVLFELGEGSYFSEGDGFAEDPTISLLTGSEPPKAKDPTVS
# Procedure, shortened: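 Cells were transfected with cis-element-driven reporter constructs, dosed for 24 h, then total RNA was reverse-transcribed and reporter cDNA amplified, FAM-labelled and digested with HpaI. Fragments were resolved by capillary electrophoresis; gain or loss was fitted against DMSO.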
smiles,measurement,setting,value
CC(C)(C)NC(N)=O,outcome,[1],inactive
same,outcome,[2],inactive
same,outcome,[3],inactive
same,outcome,[4],inactive
same,outcome,[5],inactive
same,outcome,[6],inactive
same,outcome,[7],inactive
same,outcome,[8],inactive
same,outcome,[9],inactive
same,outcome,[10],inactive
same,outcome,[11],inactive
same,outcome,[12],inactive
same,outcome,[13],inactive
same,outcome,[14],inactive
same,outcome,[15],inactive
same,outcome,[16],inactive
same,outcome,[17],inactive
same,outcome,[18],inactive
CC(C=O)Cc1ccc(C(C)C)cc1 (stereo unspecified),outcome,[1],inactive
same,outcome,[2],inactive
same,outcome,[3],inactive
same,outcome,[4],inactive
same,outcome,[5],inactive
same,outcome,[6],inactive
same,outcome,[7],inactive
same,outcome,[8],inactive
same,outcome,[9],inactive
same,outcome,[11],inactive
same,outcome,[12],inactive
same,outcome,[13],inactive
same,outcome,[14],inactive
same,outcome,[15],inactive
same,outcome,[16],inactive
same,outcome,[17],inactive
same,outcome,[18],inactive
Cc1ccc(C(C)C)cc1O,outcome,[1],inactive
same,outcome,[2],inactive
same,outcome,[3],inactive
same,outcome,[4],inactive
same,outcome,[5],inactive
same,outcome,[6],inactive
same,outcome,[19],inactive
same,outcome,[7],inactive
same,outcome,[9],inactive
same,AC50,[10],14.2 µM (active)
same,outcome,[12],inactive
same,outcome,[13],inactive
same,outcome,[14],inactive
same,outcome,[15],inactive
same,outcome,[16],inactive
same,outcome,[17],inactive
same,outcome,[18],inactive
O=[N+]([O-])c1ccc(Nc2ccc(Nc3ccccc3)c(S(=O)(=O)O)c2)c([N+](=O)[O-])c1,outcome,[1],inactive
same,outcome,[2],inactive
same,outcome,[3],inactive
same,outcome,[4],inactive
same,outcome,[5],inactive
same,outcome,[6],inactive
same,AC50,[7],100 µM (active)
same,outcome,[8],inactive
same,outcome,[9],inactive
same,AC50,[11],49.2 µM (active)
same,outcome,[13],inactive
same,outcome,[14],inactive
same,outcome,[15],inactive
same,outcome,[16],inactive
same,outcome,[17],inactive
same,AC50,[18],134 µM (active)
CCCCCCCCC,outcome,[1],inactive
same,outcome,[2],inactive
same,outcome,[3],inactive
same,outcome,[4],inactive
same,outcome,[5],inactive
same,outcome,[19],inactive
same,outcome,[7],inactive
same,outcome,[8],inactive
same,outcome,[9],inactive
same,outcome,[10],inactive
same,outcome,[11],inactive
same,outcome,[12],inactive
same,outcome,[13],inactive
same,outcome,[14],inactive
same,outcome,[15],inactive
same,outcome,[16],inactive
same,outcome,[18],inactive
C=CC(C)(CCC=C(C)C)OC=O (stereo unspecified),outcome,[1],inactive
same,outcome,[2],inactive
same,outcome,[3],inactive
same,outcome,[4],inactive
same,outcome,[5],inactive
same,outcome,[6],inactive
same,outcome,[7],inactive
same,outcome,[8],inactive
same,outcome,[9],inactive
same,AC50,[10],24.8 µM (active)
same,outcome,[11],inactive
same,outcome,[13],inactive
same,outcome,[14],inactive
same,outcome,[15],inactive
same,outcome,[16],inactive
same,outcome,[17],inactive
same,outcome,[18],inactive
COc1ccc(Cl)cc1C,outcome,[1],inactive
same,outcome,[2],inactive
same,outcome,[3],inactive
same,outcome,[4],inactive
same,outcome,[5],inactive
same,outcome,[6],inactive
same,outcome,[19],inactive
same,outcome,[7],inactive
same,outcome,[9],inactive
same,outcome,[10],inactive
same,outcome,[12],inactive
same,outcome,[13],inactive
same,outcome,[14],inactive
same,outcome,[15],inactive
same,outcome,[16],inactive
same,outcome,[17],inactive
same,outcome,[18],inactive
CCN(CC)c1ccc(C(=C2C=CC(=[N+](CC)CC)C=C2)c2ccc(S(=O)(=O)O)cc2S(=O)(=O)[O-])cc1,outcome,[1],inactive
same,outcome,[2],inactive
same,outcome,[3],inactive
same,outcome,[4],inactive
same,outcome,[5],inactive
same,outcome,[19],inactive
same,outcome,[7],inactive
same,outcome,[9],inactive
same,AC50,[10],63.4 µM (active)
same,outcome,[11],inactive
same,outcome,[12],inactive
same,outcome,[13],inactive
same,outcome,[14],inactive
same,outcome,[15],inactive
same,outcome,[16],inactive
same,outcome,[17],inactive
same,outcome,[18],inactive

# — PubChem BioAssay (EPA / NIEHS)
